From ChEMBL document CHEMBL4513216, “Probing the Open Global Health Chemical Diversity Library for Multistage-Active Starting Points for Next-Generation Antimalarials” (ACS Infect Dis, 2020)
The whole screen tested about 68,000 compounds, of which about 2,700 (4%) showed an effect of 50% or more. What follows is part of a selection rich in strong results, with near analogues and random picks from the rest.

System: Plasmodium berghei
Assay: Screen against P. berghei liver stage (PbLuc), transformed with Luciferase, at 2uM
Type: functional, HepG2
Settings: tested at 2 uM

Row | SMILES | INHIBITION [%]
1 | Cc1nc(C)c(C(C)NCc2c(C(C)C)nn(C)c2N(C)C)s1 (centres undefined) | -34.69
2 | Cn1cc(C(=O)Nc2cccc(F)c2)ccc1=O | -66.38
3 | CC(C)NC(=O)N1CC(=O)c2sc(Nc3ccc(C#N)cc3)nc2C1 | -42.69
4 | COc1ccc(C2CCCCCN2Cc2nnc(C)o2)cc1 (centres undefined) | 52.83
5 | COCCC1COC2(CCN(C(=O)C3CCC3)CC2)C1 (centres undefined) | -18.7
6 | Cc1noc(C)c1CN1CCC(c2nc3cc(Cl)ccc3o2)CC1 | 32.43
7 | c1cc(CN2CCOCC3(CCN(CC4CCOCC4)CC3)C2)ccn1 | 26.76
8 | CCc1[nH]c2c(CNC(=O)C3CCC(=O)NC3)cc(C)cc2c1C (centres undefined) | 11.37
9 | COCc1cccc(NC(C(N)=O)c2ccc(Br)cc2)c1 (centres undefined) | 0.53
10 | Cn1cc(-c2cnc(N3CCOCC3)nc2)cc1C(=O)NCCC#N | -0.45
11 | CCc1cc(C(=O)N[C@H]2CN(CCS(C)(=O)=O)C[C@@H]2C2CC2)[nH]n1 | -90.7
12 | CCc1nccn1CCC(=O)N1CCN(c2ccccc2C)CC1C (centres undefined) | -12.03
13 | Cc1nsc(N2CCCN(C(=O)c3ccc4[nH]ccc4c3)CC2)n1 | 24.36
14 | O=C(c1cnc(O)cc1O)N1CCCC(CCc2ccccc2F)C1 (centres undefined) | 29.41
15 | Cc1ccc(C2CSCCN2CCS(C)(=O)=O)cc1 (centres undefined) | 38.67
16 | CCCn1nccc1NC(=O)CN1CCc2c(nc(C(C)C)n2C)C1 | 56.12
17 | O=C(c1cc(-c2ccco2)nc2c(Cl)cccc12)N1C[C@H]2CNC[C@H]2C1 | 35.46
18 | CN1C(=O)C2(CCCN(C(=O)c3cccnc3O)C2)c2ccccc21 (centres undefined) | -23.27
19 | CCC(C(=O)NCC1=CCCN(C)C1)c1ccccc1 (centres undefined) | -52.88
20 | Nc1cc2c(nn1)CCN(C(=O)c1csc(-c3ccccc3)n1)C2 | 29.13
21 | COCc1nnc(-c2cccc(C(=O)N(C)CC(C)(C)C)c2)o1 | 62.51
22 | CC(C)NC(=O)N1CCCC2(CCN(c3ccsc3)C2=O)C1 (centres undefined) | 17.77

Row | SMILES | INHIBITION [%]
23 | Cc1noc(C)c1CCC(=O)N1CCN(CCn2cccn2)CC1 | 2.18
24 | Cc1nsc(C(=O)NCCc2cccs2)n1 | 55.25
25 | CCN1CC2(CC1=O)CN(C(=O)c1cccs1)CCN(C(=O)N(C)C)C2 (centres undefined) | -48.39
26 | CCCc1noc(CCC(=O)Nc2cc(C(F)(F)F)c[nH]c2=O)n1 | 43.44
27 | CN1CCS(=O)(=O)[C@@H]2CCN(C(=O)c3ccccc3)CC[C@@H]21 | 71.83
28 | Cc1cc(NC(=O)CN2CCCC2c2noc(C)n2)n(C(C)(C)C)n1 (centres undefined) | 7.71
29 | COc1cc(CN(C(=O)Nc2cccnc2OC)C2CC2)ccc1O | -34.31
30 | CCN(CC)c1ncc(Cl)c(C(=O)NC2CCc3nccn3C2)n1 (centres undefined) | 59.56
31 | c1ccc(Cn2ccnc2CNCC2CCCN2c2cccnn2)cc1 (centres undefined) | 11.2
32 | CCOc1ccc(CN(C)C(=O)NC(C)c2nncn2C)cc1 (centres undefined) | -27.75
33 | CC(=O)NCCN1CCC(c2cccs2)CC1 | 26.64
34 | c1cc(CCN2CCN(c3ccc4nncn4n3)CC2)ccn1 | -1.88
35 | CC(=O)N(C)C1CCN(C(=O)NCC(C)Cc2cccs2)CC1 (centres undefined) | 60.9
36 | Cc1noc(-c2ccnc(Oc3ccc(CN4CCCC4)cc3C)c2)n1 | 27.72
37 | O=C(NCCN1CCOCC1)C1=NOC2(CCN(Cc3nccs3)C2)C1 (centres undefined) | 50.9
38 | CN(CCOc1ccc(F)cc1)S(=O)(=O)c1cnn(C)c1 | -11.34
39 | COc1ccc(-c2nccnc2C2CCN(C(C)=O)CC2)cc1 | -30.31
40 | Cc1nc(CN2CCC3(CC2)CCN(C(=O)c2cscn2)C3)cs1 | 36.75
41 | CC1CN(Cc2noc(C3CC3)n2)CCN1Cc1nccn1C (centres undefined) | 14.82
42 | Cc1noc(C)c1-c1cncc(C2CCCN2Cc2ccncc2)n1 (centres undefined) | 27.8
43 | COC(=O)c1sccc1NC(=O)C1CCCN1C(=O)c1ccco1 (centres undefined) | -16.52
44 | Cc1cnn(CC2CCCCN2CC(=O)Nc2nc(C)cs2)c1 (centres undefined) | 67.69

Row | SMILES | INHIBITION [%]
45 | CN(Cc1cnn(C)c1)S(=O)(=O)N1CCCCCC1 | 47.68
46 | O=C(c1ccc(O)nc1)N1CCc2ccc(O)cc2C1 | 55.39
47 | COCC(=O)N1CCN(C(C)=O)C[C@@H]1C(=O)OC | 23.53
48 | COc1ccc(CN2CCN(Cc3nccn3C)C(C)C2)cc1F (centres undefined) | -13.34
49 | c1ccc2sc(CN3CCOC(Cn4cncn4)C3)nc2c1 (centres undefined) | 5.72
50 | Cc1cccc(-c2noc(C)c2C(=O)NC2CCCOC2)c1 (centres undefined) | -3.96
51 | COc1ncc(C2(O)CCN(Cc3ccc(F)c(F)c3)CC2)c(OC)n1 | 10.83
52 | Cc1noc(C)c1CN1C(=O)[C@@H]2CC[C@H]1CN(Cc1cccc(O)c1)C2 | 30.42
53 | Cc1ccc(CN2CCCC3(CCCN3S(C)(=O)=O)C2)s1 (centres undefined) | 51.26
54 | CN1CCCC[C@@H]2[C@H]1[C@@H](c1ccccc1)CCN2S(=O)(=O)N1CCCC1 | 49.9
55 | Cc1cc(C)n(CC2CCCCN2CC(=O)N(C)Cc2ccco2)n1 (centres undefined) | 40.82
56 | Nc1ncc(C(=O)N2CCC(O)(CO)CC2)c(-c2ccccc2)n1 | 32.04
57 | CNC(=O)c1cc2c(s1)CCN(C(=O)CCC1CCCN(C)C1)C2 (centres undefined) | -4.26
58 | Fc1cccc(C2(CNC3CCOC4(CCOCC4)C3)CCOCC2)c1 (centres undefined) | -8.87
59 | O=C1CC(c2ccc(C(=O)O)cc2)c2ncn(-c3cccc(F)c3)c2N1 (centres undefined) | -20.06
60 | O=c1[nH]c2cn(-c3cccc(Cl)c3)c(=O)n2n1Cc1cccc(F)c1 | 42.62
61 | CC(C)N(C)S(=O)(=O)N1CCCC1C(=O)N1CCSCC1 (centres undefined) | -36.67
62 | CCOC(=O)C1CCN(C(=O)Cn2ccc3cc(Br)ccc32)CC1 | 21.14
63 | Cc1ccc(OCC2CCCN(C(=O)Cn3ccccc3=O)C2)cc1 (centres undefined) | 45.14
64 | CC(C)N1CCC(CNCc2c[nH]nc2C(C)(C)C)C1 (centres undefined) | 66.97
